According to ChEMBL document CHEMBL2218924, “A broad activity screen in support of a chemogenomic map for kinase signalling research and drug discovery” (Biochem J, 2013):

What was measured:
[1] = target: G protein-coupled receptor kinase 6 (Homo sapiens) (UniProt P43250); conditions: at 10 µM
[2] = target: T1, Rhodopsin kinase GRK7 (Homo sapiens) (UniProt Q8WTQ7); conditions: at 1 µM
T1 sequence (whole entry): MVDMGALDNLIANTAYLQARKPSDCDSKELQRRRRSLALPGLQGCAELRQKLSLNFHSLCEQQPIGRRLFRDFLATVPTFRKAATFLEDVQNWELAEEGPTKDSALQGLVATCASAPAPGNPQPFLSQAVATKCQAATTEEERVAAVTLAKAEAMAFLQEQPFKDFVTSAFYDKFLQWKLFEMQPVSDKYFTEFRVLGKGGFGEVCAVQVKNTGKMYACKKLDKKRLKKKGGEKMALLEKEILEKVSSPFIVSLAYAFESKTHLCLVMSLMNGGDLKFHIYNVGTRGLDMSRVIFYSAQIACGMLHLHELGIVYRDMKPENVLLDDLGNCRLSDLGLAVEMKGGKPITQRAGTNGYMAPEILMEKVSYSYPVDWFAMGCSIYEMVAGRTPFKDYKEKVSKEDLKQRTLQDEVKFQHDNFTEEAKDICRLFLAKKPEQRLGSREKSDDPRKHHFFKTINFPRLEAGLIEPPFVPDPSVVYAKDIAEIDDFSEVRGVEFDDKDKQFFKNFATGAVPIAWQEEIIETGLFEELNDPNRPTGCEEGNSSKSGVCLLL

[3] = target: T1, Rhodopsin kinase GRK7 (Homo sapiens); conditions: at 10 µM
[4] = target: Glycogen synthase kinase-3 alpha (Homo sapiens) (UniProt P49840); conditions: at 1 µM
Sequence of Glycogen synthase kinase-3 alpha (Homo sapiens) (P49840 2-483 limits assumed): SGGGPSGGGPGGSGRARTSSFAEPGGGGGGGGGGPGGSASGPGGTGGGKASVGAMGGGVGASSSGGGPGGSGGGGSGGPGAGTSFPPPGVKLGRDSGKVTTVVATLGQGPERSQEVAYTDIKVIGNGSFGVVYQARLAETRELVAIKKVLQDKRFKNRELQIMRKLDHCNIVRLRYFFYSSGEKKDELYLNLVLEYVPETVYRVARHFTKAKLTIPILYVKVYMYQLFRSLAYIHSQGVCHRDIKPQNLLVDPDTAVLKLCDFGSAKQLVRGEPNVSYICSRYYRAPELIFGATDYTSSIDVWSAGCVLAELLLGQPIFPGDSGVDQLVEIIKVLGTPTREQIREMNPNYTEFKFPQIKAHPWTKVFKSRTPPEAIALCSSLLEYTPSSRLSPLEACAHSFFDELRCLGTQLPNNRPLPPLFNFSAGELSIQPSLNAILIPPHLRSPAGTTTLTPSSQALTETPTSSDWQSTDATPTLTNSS

[5] = target: Glycogen synthase kinase-3 alpha (Homo sapiens) (UniProt P49840); conditions: at 10 µM
[6] = target: Glycogen synthase kinase-3 beta (Homo sapiens) (UniProt P49841); conditions: at 10 µM
Sequence of Glycogen synthase kinase-3 beta (Homo sapiens) (P49841 whole entry, looked up): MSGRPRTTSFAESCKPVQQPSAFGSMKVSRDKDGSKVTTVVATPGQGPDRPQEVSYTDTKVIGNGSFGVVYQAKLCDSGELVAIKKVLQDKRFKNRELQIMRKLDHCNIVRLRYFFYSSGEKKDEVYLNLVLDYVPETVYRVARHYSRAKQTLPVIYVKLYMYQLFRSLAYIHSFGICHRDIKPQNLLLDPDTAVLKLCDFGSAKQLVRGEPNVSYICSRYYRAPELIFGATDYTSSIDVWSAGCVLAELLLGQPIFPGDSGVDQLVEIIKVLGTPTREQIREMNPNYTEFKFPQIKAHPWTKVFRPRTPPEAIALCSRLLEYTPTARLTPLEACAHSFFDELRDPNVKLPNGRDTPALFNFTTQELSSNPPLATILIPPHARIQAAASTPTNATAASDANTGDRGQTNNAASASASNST

[7] = target: Homeodomain-interacting protein kinase 1 (Homo sapiens) (UniProt Q86Z02); conditions: at 1 µM
Sequence of Homeodomain-interacting protein kinase 1 (Homo sapiens) (Q86Z02 whole entry, looked up): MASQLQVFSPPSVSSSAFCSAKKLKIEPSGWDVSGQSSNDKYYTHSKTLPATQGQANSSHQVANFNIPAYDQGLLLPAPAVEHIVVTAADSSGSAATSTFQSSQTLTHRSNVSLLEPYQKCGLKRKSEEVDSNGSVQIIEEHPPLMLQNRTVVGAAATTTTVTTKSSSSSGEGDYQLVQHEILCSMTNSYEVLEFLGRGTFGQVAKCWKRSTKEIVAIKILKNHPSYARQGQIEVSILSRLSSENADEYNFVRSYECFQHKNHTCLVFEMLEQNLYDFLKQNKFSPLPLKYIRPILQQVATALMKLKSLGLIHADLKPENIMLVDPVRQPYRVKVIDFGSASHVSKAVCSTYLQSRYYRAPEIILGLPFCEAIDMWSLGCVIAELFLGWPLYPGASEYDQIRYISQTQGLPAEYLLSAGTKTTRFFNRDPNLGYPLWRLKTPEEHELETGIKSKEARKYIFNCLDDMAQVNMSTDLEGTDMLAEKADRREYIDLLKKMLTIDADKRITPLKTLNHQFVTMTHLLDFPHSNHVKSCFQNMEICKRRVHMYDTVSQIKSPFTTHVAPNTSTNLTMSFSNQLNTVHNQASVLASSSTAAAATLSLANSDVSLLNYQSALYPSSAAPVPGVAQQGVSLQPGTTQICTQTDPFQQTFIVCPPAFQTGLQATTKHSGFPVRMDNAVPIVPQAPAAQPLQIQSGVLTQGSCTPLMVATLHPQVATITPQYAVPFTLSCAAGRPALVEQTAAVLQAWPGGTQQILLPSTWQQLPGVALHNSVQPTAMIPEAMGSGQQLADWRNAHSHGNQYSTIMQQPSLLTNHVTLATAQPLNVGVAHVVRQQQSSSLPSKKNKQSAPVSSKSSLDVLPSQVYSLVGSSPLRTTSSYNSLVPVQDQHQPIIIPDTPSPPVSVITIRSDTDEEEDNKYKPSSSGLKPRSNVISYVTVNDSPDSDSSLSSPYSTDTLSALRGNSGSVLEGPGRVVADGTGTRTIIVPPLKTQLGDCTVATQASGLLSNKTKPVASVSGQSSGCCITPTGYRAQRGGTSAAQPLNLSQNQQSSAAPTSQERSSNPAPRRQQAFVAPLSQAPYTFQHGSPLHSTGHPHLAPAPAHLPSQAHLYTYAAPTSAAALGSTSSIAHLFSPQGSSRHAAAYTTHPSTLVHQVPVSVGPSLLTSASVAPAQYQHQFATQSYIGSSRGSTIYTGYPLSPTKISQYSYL

[8] = target: Homeodomain-interacting protein kinase 1 (Homo sapiens) (UniProt Q86Z02); conditions: at 10 µM
[9] = target: Homeodomain-interacting protein kinase 2 (Homo sapiens) (UniProt Q9H2X6); conditions: at 1 µM
Sequence of Homeodomain-interacting protein kinase 2 (Homo sapiens) (Q9H2X6 whole entry, looked up): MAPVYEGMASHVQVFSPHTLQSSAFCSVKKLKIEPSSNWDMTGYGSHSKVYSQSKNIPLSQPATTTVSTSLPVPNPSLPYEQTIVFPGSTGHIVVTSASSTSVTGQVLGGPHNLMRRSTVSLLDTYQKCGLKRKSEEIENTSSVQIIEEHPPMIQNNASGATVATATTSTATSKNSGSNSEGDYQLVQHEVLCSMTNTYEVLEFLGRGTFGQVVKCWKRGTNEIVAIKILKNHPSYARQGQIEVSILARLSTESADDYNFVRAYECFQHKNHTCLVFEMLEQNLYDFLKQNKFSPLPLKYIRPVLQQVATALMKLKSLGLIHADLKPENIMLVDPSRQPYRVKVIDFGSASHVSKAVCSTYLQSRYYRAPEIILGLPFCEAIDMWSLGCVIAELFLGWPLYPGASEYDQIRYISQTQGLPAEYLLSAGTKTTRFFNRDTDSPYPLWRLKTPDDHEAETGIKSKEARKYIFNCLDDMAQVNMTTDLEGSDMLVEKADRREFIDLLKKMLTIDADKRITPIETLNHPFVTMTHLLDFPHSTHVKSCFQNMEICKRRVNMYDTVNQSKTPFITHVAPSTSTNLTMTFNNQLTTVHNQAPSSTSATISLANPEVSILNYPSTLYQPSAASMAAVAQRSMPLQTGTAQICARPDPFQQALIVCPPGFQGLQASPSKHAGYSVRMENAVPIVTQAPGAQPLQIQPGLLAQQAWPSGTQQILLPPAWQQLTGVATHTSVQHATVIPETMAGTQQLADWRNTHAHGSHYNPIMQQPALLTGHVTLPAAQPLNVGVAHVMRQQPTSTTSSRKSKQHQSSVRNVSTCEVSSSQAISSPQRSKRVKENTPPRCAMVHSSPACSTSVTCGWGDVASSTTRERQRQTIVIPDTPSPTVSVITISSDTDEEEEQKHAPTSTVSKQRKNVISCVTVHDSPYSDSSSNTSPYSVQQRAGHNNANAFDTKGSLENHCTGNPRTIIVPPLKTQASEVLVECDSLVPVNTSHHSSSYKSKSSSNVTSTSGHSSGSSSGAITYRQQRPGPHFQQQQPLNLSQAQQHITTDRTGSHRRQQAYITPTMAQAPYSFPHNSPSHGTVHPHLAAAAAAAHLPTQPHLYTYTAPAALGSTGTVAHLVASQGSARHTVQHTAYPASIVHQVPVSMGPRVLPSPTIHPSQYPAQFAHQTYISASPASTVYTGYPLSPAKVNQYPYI

[10] = target: Glycogen synthase kinase-3 beta (Homo sapiens) (UniProt P49841); conditions: at 1 µM

Sequence of G protein-coupled receptor kinase 6 (Homo sapiens) (P43250 whole entry, looked up): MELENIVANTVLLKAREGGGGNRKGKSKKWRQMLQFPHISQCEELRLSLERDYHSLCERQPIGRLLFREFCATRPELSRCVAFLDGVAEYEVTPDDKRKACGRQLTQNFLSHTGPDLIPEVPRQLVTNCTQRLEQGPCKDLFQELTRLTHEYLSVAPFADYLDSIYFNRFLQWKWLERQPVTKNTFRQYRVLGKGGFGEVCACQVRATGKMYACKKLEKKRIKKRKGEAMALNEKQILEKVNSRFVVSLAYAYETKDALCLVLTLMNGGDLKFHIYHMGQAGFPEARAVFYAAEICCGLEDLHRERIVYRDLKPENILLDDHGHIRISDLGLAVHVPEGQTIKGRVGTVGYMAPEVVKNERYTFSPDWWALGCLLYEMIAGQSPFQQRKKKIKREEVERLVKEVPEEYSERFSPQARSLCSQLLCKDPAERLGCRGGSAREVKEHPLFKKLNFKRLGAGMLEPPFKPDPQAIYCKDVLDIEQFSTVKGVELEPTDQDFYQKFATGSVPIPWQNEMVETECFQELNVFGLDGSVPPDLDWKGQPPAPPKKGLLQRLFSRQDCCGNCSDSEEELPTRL

Row | SMILES | residual activity [1] [%] | residual activity [2] [%] | residual activity [3] [%] | residual activity [4] [%] | residual activity [5] [%] | residual activity [6] [%] | residual activity [7] [%] | residual activity [8] [%] | residual activity [9] [%] | residual activity [10] [%]
1 | C[S+]([O-])c1ccc(-c2nc(-c3ccc(F)cc3)c(-c3ccncc3)[nH]2)cc1 (configuration not stated) | 102 | 109 | 108 | 86 | 49 | 34 | 102 | 97 | 110 | 
2 | O=C1NC(=O)c2c1c1c3ccccc3n3c1c1c2c2ccccc2n1C1CCC3O1 |  |  |  | 15 | 3 | 23 |  |  | 42 | 40
3 | COc1cc(OC)c(/C=C2\C(=O)Nc3ccccc32)c(OC)c1 | 91 | 95 | 84 | 105 | 95 | 106 | 102 | 98 | 104 | 132
4 | COC(=O)[C@@]1(O)C[C@H]2O[C@]1(C)n1c3ccccc3c3c4c(c5c6ccccc6n2c5c31)C(=O)NC4 | 5 | 4 | 4 | 14 | 3 | 10 | 78 | 15 | 22 | 29
5 | COc1ccc2c(c[n+](C)c3c4cc5c(cc4ccc23)OCO5)c1OC | 93 | 99 | 91 | 126 |  | 83 |  |  |  | 97
6 | CC(C)(C)c1cc(C=C(C#N)C#N)cc(Br)c1O | 104 | 113 | 102 | 117 | 74 | 96 | 107 | 104 | 101 | 106
7 | CN[C@@H]1C[C@H]2O[C@@](C)([C@@H]1OC)n1c3ccccc3c3c4c(c5c6ccccc6n2c5c31)C(=O)NC4 |  |  |  |  |  |  | 87 |  |  | 
8 | O=C1Nc2ccc3ncsc3c2/C1=C/c1c[nH]cn1 | 60 | 63 | 20 | 4 | 1 | 0 | 64 | 26 | 32 | 4
9 | CCc1nc(-c2ccc(OC)cc2)[nH]c1-c1ccncc1 |  |  |  | 106 |  | 115 |  |  |  | 114
10 | CCn1cnc2c(Nc3cccc(Cl)c3)nc(N[C@@H]3CCCC[C@@H]3N)nc21 | 68 | 74 | 24 | 123 | 119 | 136 |  | 81 | 85 | 132
11 | COc1cc2ncnc(Nc3ccc(OCc4ccccc4)cc3)c2cc1OC | 97 | 105 | 99 | 100 | 160 | 119 | 102 | 105 | 104 | 104
12 | c1cc(-c2cnn3cc(-c4ccc(OCCN5CCCCC5)cc4)cnc23)ccn1 |  |  |  | 100 | 76 |  | 85 | 34 | 62 | 
13 | N/C(=N\[N+](=O)[O-])N/N=C\c1ccc(-c2cccc([N+](=O)[O-])c2)o1 | 94 | 100 | 91 | 99 | 78 | 97 | 99 | 100 | 82 | 
14 | O=[N+]([O-])/C=C/c1ccc2c(c1)OCO2 | 89 | 103 | 86 | 125 | 113 | 74 | 96 | 112 | 93 | 
15 | CC(C)[C@H](CO)Nc1nc(Nc2cccc(Cl)c2)c2ncn(C(C)C)c2n1 |  | 95 | 44 |  |  | 57 | 97 | 49 | 88 | 134
16 | O=c1[nH]c2ccccc2n1C1CCN(Cc2ccc(-c3nc4cc5[nH]cnc5cc4nc3-c3ccccc3)cc2)CC1 | 94 | 110 | 94 | 112 | 123 | 106 | 101 | 98 | 98 | 108
17 | O=C1c2ccccc2-c2nc3nnnn3nc21 |  |  |  | 101 | 120 | 101 |  |  |  | 115
18 | COc1ccc2c(c1)/C(=C/c1cnc[nH]1)C(=O)N2 | 76 |  | 42 |  |  | 4 |  | 52 |  | 42
